Test results taken from the supplement of paper PMC11732987, “Enantioselective OTUD7B fragment discovery through chemoproteomics screening and high-throughput optimisation” (Communications Chemistry, 2025).

How the values were obtained:
Assay in all cases: log2 ratio of Biotin-Ahx-Ub-VS probe labelling (fragment/DMSO); higher = less target engagement (more negative = stronger competition), active = hit call of the paper (q ≤ 0.05, log2 ratio ≤ -1)
Details in all cases: compound concentration: 200 uM; treatment time: 3 h
USP19 = target: T1, USP19 (UniProt O94966)
T1 sequence (whole entry): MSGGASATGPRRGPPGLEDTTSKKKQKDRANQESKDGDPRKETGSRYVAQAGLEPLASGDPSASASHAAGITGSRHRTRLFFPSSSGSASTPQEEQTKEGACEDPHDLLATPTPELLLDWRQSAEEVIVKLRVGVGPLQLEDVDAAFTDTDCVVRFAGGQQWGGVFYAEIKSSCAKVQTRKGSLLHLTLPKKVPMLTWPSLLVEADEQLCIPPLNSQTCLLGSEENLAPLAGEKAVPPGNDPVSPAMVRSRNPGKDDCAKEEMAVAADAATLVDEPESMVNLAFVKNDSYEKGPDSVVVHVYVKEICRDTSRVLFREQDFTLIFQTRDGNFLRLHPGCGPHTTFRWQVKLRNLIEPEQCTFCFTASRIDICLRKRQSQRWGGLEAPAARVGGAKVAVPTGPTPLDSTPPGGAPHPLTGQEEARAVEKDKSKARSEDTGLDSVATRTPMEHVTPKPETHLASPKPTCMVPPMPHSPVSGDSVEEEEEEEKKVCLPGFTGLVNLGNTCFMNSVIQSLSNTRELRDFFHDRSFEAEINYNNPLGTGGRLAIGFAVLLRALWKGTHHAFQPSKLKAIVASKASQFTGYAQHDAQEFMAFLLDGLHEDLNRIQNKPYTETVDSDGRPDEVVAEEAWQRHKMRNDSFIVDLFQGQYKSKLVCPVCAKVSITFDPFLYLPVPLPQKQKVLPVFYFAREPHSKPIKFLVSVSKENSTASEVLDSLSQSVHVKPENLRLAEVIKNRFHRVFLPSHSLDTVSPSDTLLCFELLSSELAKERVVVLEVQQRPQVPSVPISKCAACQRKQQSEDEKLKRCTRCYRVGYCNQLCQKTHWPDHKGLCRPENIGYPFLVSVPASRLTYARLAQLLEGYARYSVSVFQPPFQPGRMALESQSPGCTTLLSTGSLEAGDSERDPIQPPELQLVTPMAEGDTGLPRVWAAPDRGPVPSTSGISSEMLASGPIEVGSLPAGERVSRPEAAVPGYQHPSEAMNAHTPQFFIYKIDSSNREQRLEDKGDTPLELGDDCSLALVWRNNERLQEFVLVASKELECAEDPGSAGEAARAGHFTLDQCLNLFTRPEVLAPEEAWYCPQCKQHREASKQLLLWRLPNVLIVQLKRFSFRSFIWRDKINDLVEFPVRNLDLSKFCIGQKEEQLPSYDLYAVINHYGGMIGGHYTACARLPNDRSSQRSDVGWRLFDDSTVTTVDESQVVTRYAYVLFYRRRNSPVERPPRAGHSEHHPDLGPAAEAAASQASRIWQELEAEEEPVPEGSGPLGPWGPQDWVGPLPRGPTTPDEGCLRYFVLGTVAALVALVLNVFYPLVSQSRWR
Method in brief: (§1)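 HEK293T lysate (495 µg per sample, in Tris/CHAPS/IGEPAL buffer with protease inhibitors) was exposed in triplicate for 3 h to fragment at 200 µM or to vehicle, then to Biotin-Ahx-Ub-VS at 0.5 µM final for 1 h. Labelled DUBs were enriched on NeutrAvidin, digested with LysC and trypsin, and analysed by diaPASEF LC-MS/MS. Spectronaut label-free quantities were normalised to the global median, and values are average log2 ratios of fragment over vehicle from an unpaired t-test. Only proteins with ≥2 unique peptides were used.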

USP24 = USP24 (UniProt Q9UPU5)
Method in brief: as §1

USP25 = target: T2, USP25 (UniProt Q9UHP3)
T2 sequence (whole entry): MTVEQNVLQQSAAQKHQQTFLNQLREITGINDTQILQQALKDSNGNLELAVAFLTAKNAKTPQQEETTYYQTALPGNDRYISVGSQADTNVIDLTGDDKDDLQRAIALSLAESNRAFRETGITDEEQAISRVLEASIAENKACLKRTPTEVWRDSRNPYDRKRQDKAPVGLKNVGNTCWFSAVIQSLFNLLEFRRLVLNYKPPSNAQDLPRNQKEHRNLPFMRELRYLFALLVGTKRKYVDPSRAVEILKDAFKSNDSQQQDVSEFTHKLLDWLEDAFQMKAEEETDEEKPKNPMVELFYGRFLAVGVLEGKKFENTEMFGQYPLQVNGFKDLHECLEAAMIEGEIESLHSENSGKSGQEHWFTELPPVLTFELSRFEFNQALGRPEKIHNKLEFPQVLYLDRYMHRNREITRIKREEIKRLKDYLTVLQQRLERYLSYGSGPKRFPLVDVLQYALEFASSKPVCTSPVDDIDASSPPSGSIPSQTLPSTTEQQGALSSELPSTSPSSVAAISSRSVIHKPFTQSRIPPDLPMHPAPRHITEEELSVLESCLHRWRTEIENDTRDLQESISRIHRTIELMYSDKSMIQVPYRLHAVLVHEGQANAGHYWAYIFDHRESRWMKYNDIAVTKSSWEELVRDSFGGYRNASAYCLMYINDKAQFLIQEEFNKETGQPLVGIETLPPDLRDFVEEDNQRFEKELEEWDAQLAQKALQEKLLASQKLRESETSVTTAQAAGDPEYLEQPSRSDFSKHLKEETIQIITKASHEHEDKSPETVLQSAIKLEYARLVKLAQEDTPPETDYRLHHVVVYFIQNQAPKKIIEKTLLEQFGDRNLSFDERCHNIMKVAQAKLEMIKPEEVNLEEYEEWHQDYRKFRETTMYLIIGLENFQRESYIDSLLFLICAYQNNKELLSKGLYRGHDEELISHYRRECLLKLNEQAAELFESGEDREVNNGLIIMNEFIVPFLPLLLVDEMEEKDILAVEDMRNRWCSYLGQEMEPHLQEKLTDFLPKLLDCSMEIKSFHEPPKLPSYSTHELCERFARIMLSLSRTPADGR
Method in brief: as §1

USP28 = target: T3, USP28 (UniProt Q96RU2)
T3 sequence (whole entry): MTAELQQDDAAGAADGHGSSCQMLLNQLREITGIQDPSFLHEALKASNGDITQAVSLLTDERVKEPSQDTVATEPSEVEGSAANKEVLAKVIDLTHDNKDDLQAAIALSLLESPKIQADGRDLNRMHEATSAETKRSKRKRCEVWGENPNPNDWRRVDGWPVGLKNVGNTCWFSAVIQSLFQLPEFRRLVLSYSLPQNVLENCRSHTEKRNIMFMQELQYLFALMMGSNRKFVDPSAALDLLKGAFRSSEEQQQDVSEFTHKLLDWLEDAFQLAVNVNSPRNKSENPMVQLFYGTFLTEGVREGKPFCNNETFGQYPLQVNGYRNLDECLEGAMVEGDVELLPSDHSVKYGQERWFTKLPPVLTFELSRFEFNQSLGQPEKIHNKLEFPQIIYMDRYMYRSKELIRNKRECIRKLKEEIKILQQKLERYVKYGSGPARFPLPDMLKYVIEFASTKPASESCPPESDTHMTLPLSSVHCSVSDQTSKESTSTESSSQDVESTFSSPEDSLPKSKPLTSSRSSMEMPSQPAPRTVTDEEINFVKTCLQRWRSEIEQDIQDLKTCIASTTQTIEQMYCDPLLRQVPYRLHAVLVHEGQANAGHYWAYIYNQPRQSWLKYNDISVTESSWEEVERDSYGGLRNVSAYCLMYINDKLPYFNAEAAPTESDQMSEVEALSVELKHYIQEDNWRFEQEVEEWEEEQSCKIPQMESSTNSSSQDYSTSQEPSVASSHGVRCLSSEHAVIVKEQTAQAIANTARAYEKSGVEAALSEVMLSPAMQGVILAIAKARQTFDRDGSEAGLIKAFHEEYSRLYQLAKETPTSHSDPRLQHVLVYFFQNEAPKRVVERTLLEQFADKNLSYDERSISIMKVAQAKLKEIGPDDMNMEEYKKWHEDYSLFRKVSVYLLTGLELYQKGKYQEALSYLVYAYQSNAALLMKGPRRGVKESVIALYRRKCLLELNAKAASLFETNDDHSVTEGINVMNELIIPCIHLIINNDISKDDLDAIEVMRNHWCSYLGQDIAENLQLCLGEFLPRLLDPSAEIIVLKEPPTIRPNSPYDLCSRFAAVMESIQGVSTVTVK
Method in brief: as §1

Measured: log2 ratio of Biotin-Ahx-Ub-VS probe labelling

Sequence of USP24 (Q9UPU5 whole entry): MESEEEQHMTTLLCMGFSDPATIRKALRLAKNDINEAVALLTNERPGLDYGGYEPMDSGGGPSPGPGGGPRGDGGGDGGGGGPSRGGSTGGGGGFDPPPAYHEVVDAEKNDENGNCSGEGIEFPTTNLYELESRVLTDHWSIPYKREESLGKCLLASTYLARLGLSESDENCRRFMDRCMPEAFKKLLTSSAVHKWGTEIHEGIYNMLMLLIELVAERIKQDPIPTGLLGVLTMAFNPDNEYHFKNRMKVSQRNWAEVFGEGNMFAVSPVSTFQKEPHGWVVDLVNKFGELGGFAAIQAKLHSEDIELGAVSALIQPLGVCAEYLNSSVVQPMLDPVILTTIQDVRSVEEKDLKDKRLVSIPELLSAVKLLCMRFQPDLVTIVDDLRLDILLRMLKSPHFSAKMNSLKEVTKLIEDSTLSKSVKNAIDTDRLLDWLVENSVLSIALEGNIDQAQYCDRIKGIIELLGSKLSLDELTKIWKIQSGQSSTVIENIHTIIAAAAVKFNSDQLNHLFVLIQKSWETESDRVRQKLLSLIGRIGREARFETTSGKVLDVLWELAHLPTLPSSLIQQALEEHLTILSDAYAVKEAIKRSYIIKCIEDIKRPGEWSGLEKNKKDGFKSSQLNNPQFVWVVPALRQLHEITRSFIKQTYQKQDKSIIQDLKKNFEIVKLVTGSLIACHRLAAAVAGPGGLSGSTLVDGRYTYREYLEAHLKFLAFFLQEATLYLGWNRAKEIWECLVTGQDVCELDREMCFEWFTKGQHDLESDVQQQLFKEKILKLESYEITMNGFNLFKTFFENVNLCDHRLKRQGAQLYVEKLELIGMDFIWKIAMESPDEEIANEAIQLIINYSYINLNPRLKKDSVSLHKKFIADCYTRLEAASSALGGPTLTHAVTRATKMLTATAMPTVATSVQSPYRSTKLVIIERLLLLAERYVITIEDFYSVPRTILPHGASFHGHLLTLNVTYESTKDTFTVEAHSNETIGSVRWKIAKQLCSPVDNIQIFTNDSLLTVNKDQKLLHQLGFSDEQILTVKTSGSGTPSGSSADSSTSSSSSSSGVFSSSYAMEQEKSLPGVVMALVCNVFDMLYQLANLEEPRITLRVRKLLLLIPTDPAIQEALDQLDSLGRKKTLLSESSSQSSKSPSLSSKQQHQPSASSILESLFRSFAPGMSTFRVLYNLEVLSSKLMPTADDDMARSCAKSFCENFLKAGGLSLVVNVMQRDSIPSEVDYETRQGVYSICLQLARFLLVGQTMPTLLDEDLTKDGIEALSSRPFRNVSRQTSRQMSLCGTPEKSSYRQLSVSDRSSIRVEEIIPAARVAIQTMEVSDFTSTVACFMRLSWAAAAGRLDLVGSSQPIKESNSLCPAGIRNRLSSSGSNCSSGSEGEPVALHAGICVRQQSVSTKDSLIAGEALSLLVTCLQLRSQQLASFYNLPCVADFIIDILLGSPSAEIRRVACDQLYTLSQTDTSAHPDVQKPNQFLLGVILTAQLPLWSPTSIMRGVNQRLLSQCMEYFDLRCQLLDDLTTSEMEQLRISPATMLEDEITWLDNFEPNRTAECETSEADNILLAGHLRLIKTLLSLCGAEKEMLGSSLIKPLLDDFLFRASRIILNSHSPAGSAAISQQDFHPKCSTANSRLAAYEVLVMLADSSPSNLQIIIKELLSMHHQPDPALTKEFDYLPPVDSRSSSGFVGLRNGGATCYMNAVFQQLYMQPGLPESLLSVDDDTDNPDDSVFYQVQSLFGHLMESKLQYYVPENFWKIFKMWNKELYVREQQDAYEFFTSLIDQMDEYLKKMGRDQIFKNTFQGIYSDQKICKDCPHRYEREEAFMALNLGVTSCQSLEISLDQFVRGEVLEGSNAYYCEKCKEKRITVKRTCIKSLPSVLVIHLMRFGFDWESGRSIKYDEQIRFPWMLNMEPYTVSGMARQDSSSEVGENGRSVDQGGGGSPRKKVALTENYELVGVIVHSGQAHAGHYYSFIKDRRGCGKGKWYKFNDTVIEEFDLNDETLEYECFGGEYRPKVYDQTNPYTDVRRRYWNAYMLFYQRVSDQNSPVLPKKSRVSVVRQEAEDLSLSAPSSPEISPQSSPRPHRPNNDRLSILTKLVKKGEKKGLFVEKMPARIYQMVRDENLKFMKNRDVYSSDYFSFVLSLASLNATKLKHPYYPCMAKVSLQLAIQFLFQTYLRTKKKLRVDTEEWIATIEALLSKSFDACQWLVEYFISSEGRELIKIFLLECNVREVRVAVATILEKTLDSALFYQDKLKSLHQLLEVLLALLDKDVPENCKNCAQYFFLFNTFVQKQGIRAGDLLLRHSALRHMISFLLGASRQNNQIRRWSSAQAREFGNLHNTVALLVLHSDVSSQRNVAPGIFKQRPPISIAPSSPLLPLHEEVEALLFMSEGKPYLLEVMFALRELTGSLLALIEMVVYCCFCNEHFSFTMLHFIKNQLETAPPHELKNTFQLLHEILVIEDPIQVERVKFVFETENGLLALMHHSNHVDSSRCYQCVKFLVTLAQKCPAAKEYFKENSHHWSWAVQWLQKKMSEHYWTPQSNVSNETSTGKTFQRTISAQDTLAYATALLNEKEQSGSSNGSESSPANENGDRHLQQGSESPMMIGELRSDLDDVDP

O=C(CCl)NCCc1ccc2c(c1)OCCO2
inactive: USP19 -0.254 | USP24 -0.665 | USP25 -0.794 | USP28 -0.745
